According to PubChem BioAssay AID488829 (NMMLSC, 2010):
The other results are listed elsewhere or left out. Values without a mark were called inactive.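 Rule for the calls: active = fluorescence change span, or the activity score built from it, above 25; inactive = the rest.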

Test: autofluorescence of compounds in yeast s288c, dose response, artefact control for yeast TOR pathway GFP screen, primary hits, KU SAR, s288c parental (AID 488829)
Settings: S. cerevisiae s288c parental, compound autofluorescence, flow cytometry, 3 h; at 33 µM; active compounds read high

| SMILES | fluorescence change (span) |
| --- | --- |
| Cc1ccc(-c2nn(C(C)(C)C)c3ncnc(N)c23)cc1 | 0.41 |
| CN(C)CCCNc1nc(N)c([N+](=O)[O-])c(Nc2cccc(F)c2)n1 | 0.05 |
